In the supplement of paper PMC6555819 one finds PBM binding z-score data, which are given here for nine sequences.

What all share (assay): PBM binding z-score (relative to random genomic background probes); higher = stronger binding; sequences stand for … in GC…GCGATTGACAGCGTAGAATGAAGG
In experiment [1] the test system is FXR:RXRa (NR concentration 270 nM, RXRa partner concentration 90 nM). The method, boiled down: (§1)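 Custom Agilent 4×180K protein-binding microarrays carried double-stranded probes. Their 34-nt variable regions held direct-repeat seeds, single-nucleotide variants, half-site ablations and random human genomic background sequences. Arrays were incubated 1 h with ligand-free nuclear receptor dimers in PBS pH 7.4, 2% milk, 0.02% Triton X-100, 1 mM DTT, 0.2 mg/mL BSA and 0.4 mg/ml salmon testes DNA. Antibodies against each partner (one per run) detected binding, and scanned fluorescence was regression-normalized. Binding z-scores use random background probes as reference.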

For experiment [2], the system named is LXRa:RXRa (NR concentration 270 nM, RXRa partner concentration 90 nM). Summed up: as §1
For experiment [3], the system named is LXRa homodimer (NR concentration 270 nM). Summed up: as §1
Experiment [4] has as its system LXRb:RXRa (NR concentration 270 nM, RXRa partner concentration 90 nM). The method, boiled down: as §1
In experiment [5] the test system is PPARa:RXRa (NR concentration 270 nM, RXRa partner concentration 90 nM). The method, boiled down: as §1
Experiment [6] concerns PPARg:RXRa (NR concentration 180 nM, RXRa partner concentration 90 nM). Summed up: as §1
Experiment [7] deals with PPARg:RXRa 270nM:90nM, anti-RXR (NR concentration 270 nM, RXRa partner concentration 90 nM). Summed up: as §1
Experiment [8] concerns PPARg:RXRa 30nM:10nM, anti-RXR (NR concentration 30 nM, RXRa partner concentration 10 nM). Summed up:
as §1

The subject of experiment [9] is PPARg:RXRa 90nM:30nM, anti-RXR (NR concentration 90 nM, RXRa partner concentration 30 nM). The method, boiled down:
as §1

Experiment [10] relates to PPARg:RXRa DBDmut IVT, anti-RXR (DBD mutation: RXRa K156A/R161A, NR concentration 270 nM, RXRa partner concentration 90 nM). Summed up:
as §1

For experiment [11], the system named is PPARg:RXRa IVT, anti-PPARg (NR concentration 270 nM, RXRa partner concentration 90 nM). Summed up: as §1
Experiment [12] relates to PPARg homodimer (NR concentration 180 nM). Summed up:
as §1

For experiment [13], the system named is PXR homodimer (NR concentration 270 nM). Summed up: as §1
In experiment [14] the test system is RARa:RXR (NR concentration 270 nM, RXRa partner concentration 90 nM). The method, boiled down:
as §1

Experiment [15] concerns RARa homodimer (NR concentration 270 nM). The method, boiled down: as §1
For experiment [16], the system named is RARb:RXRa (NR concentration 270 nM, RXRa partner concentration 90 nM). The method, boiled down:
as §1

The subject of experiment [17] is PXR:RXRa (NR concentration 270 nM, RXRa partner concentration 90 nM). Summed up: as §1

As to CCGAGTAGGTCACGAGGGGGCATTCAGTGCGAAT, the PBM binding z-score came out at 6.09 in experiment [1]; 6.71 in experiment [2]; 1.59 in [3]; 6.56 in [4]; 5.66 in experiment [5]; 7.8 in experiment [6]. Further, the PBM binding z-score in experiment [7] is 7.12; in experiment [8] it was 4.32; in [9], 6.72; in [10], 6.96; in experiment [11], 7.42; in [12], 2.44. In addition, the PBM binding z-score in experiment [13] was 4.34; in experiment [14] it was 4.38; in experiment [15], 1.07; in experiment [16], 4.58.

Take CTATGTAGGTTAAGGGGGTTATTCAGTTTGAAAG: the PBM binding z-score in [1] turned out to be 2.37; in experiment [2], 2.74; in experiment [3] it was 1.14; in experiment [4], 5.09; in [5], 5.34; in [6], 7.83. In addition, the PBM binding z-score in experiment [7] was 7.16; in [8], 5.05; in experiment [9], 7.12; in experiment [10], 6.94; in experiment [11], 7.29; in experiment [12], 2.61. The PBM binding z-score was determined as 3.46 in experiment [17], 5.03 in [13], 1.62 in experiment [15] and 2.24 in [16].

For CTATGTAGGTTAATGGGGTCATTCAGTTTGAAAG, the PBM binding z-score turned out to be 5.79 in experiment [1]; 5.31 in [2]; 3.46 in experiment [3]; 5.41 in experiment [4]; 6.23 in [5]; 7.9 in experiment [6]. Also, the PBM binding z-score in [7] is 7.12; in experiment [8], 4.64; in experiment [9], 6.55; in experiment [10], 7.34; in experiment [11], 7.83; in experiment [12], 3.7. Besides, the PBM binding z-score in experiment [13] stood at 13.3; in experiment [14], 6.66; in experiment [15] it was 1.57; in [16], 3.3.

Consider TCGAGTAGGTTACGGGGGCATTCAGGGATGAAGA, for which the PBM binding z-score in [1] worked out at 2.79; in experiment [2], 2.81; in experiment [3] it was 0.777; in experiment [4], 5.02; in [5], 4.38; in [6], 5.95. The PBM binding z-score in experiment [7] worked out at 5.71; in [8], 3.3; in experiment [9], 5.07; in experiment [10], 4.99; in [11], 5.99; in [12], 1.92. Further, the PBM binding z-score in experiment [13] stood at 1.53; in experiment [14], 2.98; in [15], 1.5; in [16], 2.61.

Turning to CCGCGTAGGTTACGAGGGGGCATTCAGTGCGAAT, the PBM binding z-score stood at 2.11 in experiment [1]; 7.21 in experiment [2]; 1.61 in experiment [3]; 6.37 in experiment [4]; 3.17 in experiment [5]; 0.847 in experiment [6]. The PBM binding z-score in [7] was 2.86; in experiment [8] it was 0.411; in experiment [9] it was 2.18; in [10], 1.02; in experiment [11] it was 2.43; in [12] it was 1.12. Also, the PBM binding z-score in [17] is 4.76; in experiment [13] it was 4.05; in experiment [15] it was -0.311; in [16] it was 2.14.

Consider CCGAGTAGGTTACGAGGCGGCATTCAGTGCGAAT, for which the PBM binding z-score is -0.0338 in experiment [1]; 0.596 in experiment [2]; -0.363 in experiment [3]; -0.1 in experiment [4]; 1.06 in experiment [5]; 0.984 in experiment [6]. The PBM binding z-score in experiment [7] is 1.28; in experiment [8], -0.404; in experiment [9], 0.408; in [10] it was 4.1; in experiment [11], 3.3; in experiment [12] it was 0.605. The PBM binding z-score in [17] is -0.147; in experiment [13] it was -0.255; in [14], 0.2; in experiment [15], -0.448; in experiment [16], 0.768.

Regarding TCGAGTAGGTTACGGGGTCATTCAGGGATGAAGA, the PBM binding z-score in [1] is 6.23; in [2], 5.46; in experiment [3], 1.76; in experiment [4] it was 5.33; in [5] it was 6.21; in experiment [6], 8.14. Moreover, the PBM binding z-score in experiment [7] is 6.68; in experiment [8], 4.18; in [9], 5.91; in experiment [10], 5.23; in experiment [11], 6.24; in [12] it was 2.46. Further, the figures for the PBM binding z-score in [13], in experiment [15] and in [16] were 2.57, 0.377 and 3.87, respectively.

CCGAGTACGTTACGAGGGGGCATTCAGTGCGAAT: the PBM binding z-score turned out to be 1.3 in [1]; 3.11 in [2]; 0.927 in experiment [3]; 4.03 in experiment [4]; 2.23 in [5]; 0.00178 in [6]. The PBM binding z-score in experiment [7] is 0.968; in experiment [8], -0.231; in [9] it was 0.521; in [10] it was 0.709; in experiment [11], 1.25; in experiment [12], 1.37. The PBM binding z-score is 3.35 in [17]; 6.19 in experiment [13]; 2.07 in experiment [14]; 0.384 in experiment [15]; 1.29 in experiment [16].

As for TCGAGTAGGTTACGCGGGCATTCAGGGATGAAGA, the PBM binding z-score in experiment [1] was 0.576; in [2], 0.477; in [3], -0.0246; in experiment [4], -0.00737; in experiment [5] it was 1.49; in [6], 1.38. In addition, the PBM binding z-score in experiment [7] amounted to 1.88; in [8] it was 1.46; in [9], 1.79; in [10], 2.91; in [11], 3.32; in experiment [12], 0.356. Besides, the PBM binding z-score in [13] is -0.508; in experiment [14], 0.641; in [15], -0.865; in experiment [16], 0.946.
